Bioassay records as filed in PubChem.
The list is not random: actives were taken first. Their share in the collection is about 4%.
697 NFkB inh – inhibitors of the PMA/ionomycin-induced NF-kB reporter in 697 B cells. 697 B-cell NF-kB luciferase reporter, 16 h. inhibition, % at 4 µM. actives 0.33% (n = 330,000). AID 435022; in the data active = inhibition above about 35%
Gli-Sufu antag – blocks Gli-Sufu signaling in a luciferase reporter | Sufu-KO-LIGHT fibroblasts, Gli luciferase reporter luminescence | inhibition, % at 5 µM | actives 0.74% (n = 340,000) | AID 588413;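 active = inhibition above about 55%, limit read from the data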;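 also: 0% = DMSO-treated cells and 100% = wells with medium but no cells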
Beta apoptosis – blocks beta cell apoptosis. AID 435005. protection from apoptosis, % (test concentration not listed). actives 0.8% (n = 300,000). INS-1E cytokine-induced death, ATP luminescence, 48 h; percent of positive-control rescue, neutral wells zero;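 active = Every replicate reaches about 75%, or at least half do and their mean reaches it too, limit read from the data; inconclusive = At least half of replicates reach the limit but their mean does not; inactive = Under half of replicates reach the limit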;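 also: 0% = cytokine-treated negative control wells and 100% = positive control rescue; higher means more ATP so stronger rescue from cytokine killing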
Jurkat NFkB inh – lowers PMA/ionomycin-induced NF-kB signal in Jurkat cells | AID 435003 | actives 0.53% (n = 330,000) | inhibition, % at 4 µM | PMA/ionomycin-induced NF-kB luciferase reporter, luminescence; in the data active = inhibition above about 50%
Mdm2 MdmX PPI – inhibitors of human Mdm2/MdmX interaction; O15151+Q00987; SaOS-2 split-luciferase Mdm2/MdmX complementation, luminescence; inhibition, % at 8 µM; actives 3% (n = 330,000);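 active = inhibition of at least 50% at 8 µM in the primary screen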
Target sequence (O15151 whole entry, looked up): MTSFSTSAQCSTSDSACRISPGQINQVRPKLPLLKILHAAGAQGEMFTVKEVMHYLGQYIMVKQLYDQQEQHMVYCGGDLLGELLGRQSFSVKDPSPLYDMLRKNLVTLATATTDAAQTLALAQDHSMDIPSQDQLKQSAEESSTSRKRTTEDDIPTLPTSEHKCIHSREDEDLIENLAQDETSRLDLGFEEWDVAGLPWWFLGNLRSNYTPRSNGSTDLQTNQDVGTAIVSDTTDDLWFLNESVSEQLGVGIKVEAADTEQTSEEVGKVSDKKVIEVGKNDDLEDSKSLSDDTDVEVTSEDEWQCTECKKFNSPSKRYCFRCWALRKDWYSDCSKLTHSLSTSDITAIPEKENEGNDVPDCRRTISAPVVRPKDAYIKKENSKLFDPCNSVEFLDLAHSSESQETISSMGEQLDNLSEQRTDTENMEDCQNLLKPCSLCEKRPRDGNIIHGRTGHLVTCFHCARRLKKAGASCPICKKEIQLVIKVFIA
Target sequence (Q00987 whole entry, looked up): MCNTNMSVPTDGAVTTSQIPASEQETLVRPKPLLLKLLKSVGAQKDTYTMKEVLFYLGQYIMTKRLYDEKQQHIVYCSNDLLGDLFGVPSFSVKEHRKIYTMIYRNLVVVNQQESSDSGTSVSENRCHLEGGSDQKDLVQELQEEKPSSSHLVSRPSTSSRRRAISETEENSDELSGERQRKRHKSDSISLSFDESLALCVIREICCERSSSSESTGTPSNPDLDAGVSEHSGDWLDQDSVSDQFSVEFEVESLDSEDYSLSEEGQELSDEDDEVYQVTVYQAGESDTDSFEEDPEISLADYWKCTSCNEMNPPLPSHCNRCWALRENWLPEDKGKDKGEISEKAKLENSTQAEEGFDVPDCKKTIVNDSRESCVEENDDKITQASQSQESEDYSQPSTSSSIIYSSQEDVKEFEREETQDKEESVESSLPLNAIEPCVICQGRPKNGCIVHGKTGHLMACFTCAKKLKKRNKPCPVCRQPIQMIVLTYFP
Mdm2-MdmX conf – confirmation of human Mdm2/MdmX interaction inhibitors; shares compounds with Mdm2 MdmX PPI; Mdm2-MdmX binding, luminescent assay; inhibition, % at 8 µM; actives 55% (n = 10,000); AID 489028; in the data active = inhibition above about 40%
Full FLuc ctr – full-length luciferase inhibition in Mdm2/MdmX counter-screen; shares compounds with Mdm2 MdmX PPI; SaOS-2 full-length luciferase counterscreen, luminescence; inhibition, % at 8 µM; actives 77% (n = 6,200); AID 504607;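 active = mean inhibition at 8 µM reaching about 37%, which flags the compound as non-specific, limit read from the data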;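 also: p53-null SaOS-2 cells with luciferase driven by a doxycycline-inducible promoter; compound on cells about two nights before reading with doxycycline added after day one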
Numbers without * were called inactive; ? = inconclusive; . = no result given.

SMILES | 697 NFkB inh | Gli-Sufu antag | Beta apoptosis | Jurkat NFkB inh | Mdm2 MdmX PPI | Mdm2-MdmX conf | others
O=C1NC(=Nc2ccc(O)cc2)S/C1=C\C=C\c1ccco1 | -4 | 9 | 0 | -8 | 27 | .
COc1ccc(NS(=O)(=O)c2cccc(NC(=O)CCS(=O)(=O)c3ccccc3)c2)cc1 | 1 | 8 | 13 | 17 | -3 | .
COc1cccc(N(C(=O)Cn2nnc(-c3ccc(Cl)cc3)n2)C(C(=O)NCC2CCCO2)c2ccc(C)cc2)c1 (centres undefined) | 14 | 20 | -1 | -6 | 56* | -1
COc1ccc(Nc2nc(OC)nc(OC)n2)cc1 | -50 | -13 | . | 9 | -3 | .
CC[C@H](CO)Nc1nc(Nc2cccc(Cl)c2)c2ncn(C(C)C)c2n1 | -54 | 45 | 62 | 1 | 90* | 71* | Full FLuc ctr=40*
COc1ccc(-c2nc(CN3CCC(C(=O)NC4CCN(Cc5ccccc5)CC4)CC3)c(C)o2)cc1OC | -8 | 29 | 10 | 17 | 80* | 49* | Full FLuc ctr=55*
Cc1cccc(C(=O)OCC(=O)c2ccc3c(c2)OCO3)c1O | -42 | -111 | . | -100 | -141 | .
Cc1nnc(NC(=O)CN2CCN(Cc3ccccc3Cl)CC2)s1 | -7 | 1 | -1 | -4 | 3 | .
CC(C)(O)/C=C/C[C@](C)(O)C1CC[C@]2(C)C1[C@H](O[C@H]1O[C@@H](CO)[C@H](O)[C@@H](O)[C@@H]1O)CC1[C@@]3(C)CC[C@H](O)C(C)(C)C3[C@@H](O)C[C@]12C (some centres undefined) | 5 | 4 | 5 | -4 | -16 | .
COc1ccc2c(=O)c3c(=O)n(CCc4ccccc4)c(C(C)C)nc3oc2c1 | 9 | 4 | . | -23 | 17 | .
O=C(/C=C/c1ccccc1)NC(NC(=S)Nc1ccc(Cl)cc1)C(Cl)(Cl)Cl (centres undefined) | 3 | 29 | 46 | 13 | 60* | 62* | Full FLuc ctr=24
CCc1cc2c(nc1CC)CCN(CC/C(C)=N/OC[C@H]1O[C@H](c3ccccc3)C=C[C@@H]1Oc1ccc(OC)cc1)C2 | 14 | . | . | 4 | 54* | 41* | Full FLuc ctr=65*
COc1ccccc1/C=C\C(=O)NCC(=O)N/N=C/c1cccc(OC)c1O | -3 | -20 | 41 | 16 | 51* | 18
CC(=O)Nc1nc(-c2ccc3c(c2)CC(C)N3C(=O)C2CC2)c(C)s1 (centres undefined) | 4 | -12 | 7 | -12 | 85* | 85* | Full FLuc ctr=54*
COC(=O)c1ccc2c(=O)n(CCCCCC(=O)N3CCN(c4ccc(F)cc4)CC3)c(=O)[nH]c2c1 | -14 | 9 | -3 | 4 | 67* | 35
COc1ccc2oc(CS(=O)c3ccccc3)c(C(=O)O)c2c1 (centres undefined) | -53 | . | -10 | 2 | -10 | .
COC(=O)[C@H](C)NC(=O)NCc1ccccc1 | 2 | 6 | 3 | -3 | 2 | .
CC(C)Nc1ccc(Nc2ccnc3cc4ccccc4cc23)cc1 | -30 | 11 | 125* | -3 | 95* | 100* | Full FLuc ctr=51*
O=C1C(Cl)=C(NC(=O)c2ccccc2)C(=O)C(Cl)=C1NC(=O)c1ccccc1 | -16 | 14 | . | 0 | 87* | 42* | Full FLuc ctr=14
Cc1c(Cl)cccc1NC(=S)NNc1ncc(C(F)(F)F)cc1Cl | -15 | 31 | 32 | 11 | 64* | 72* | Full FLuc ctr=42*
Cc1ccsc1C(=O)NN=C1CCCCCC1 | 17 | -23 | 0 | 3 | 4 | .
O=C(O)CC(C(=O)O)C(c1ccccc1)c1ccccc1 (centres undefined) | . | 1 | . | . | . | .
COc1cc(Cl)ccc1OCc1cc(C(=O)N2C[C@]3(C)C[C@H]2CC(C)(C)C3)no1 | -96 | 17 | -5 | -78 | -18 | .
COc1cc2c(O)c3c(c(-c4ccc5c(c4)OCO5)c2cc1OC)C(=O)OC3 | -6 | . | 54 | 17 | 73* | 72* | Full FLuc ctr=26
COc1ccc(Nc2nc(Nc3ccc(OC)cc3)nc(SC3=NCCS3)n2)cc1 | 17 | -6 | 4 | -12 | 74* | -8
SMILES | 697 NFkB inh | Gli-Sufu antag | Beta apoptosis | Jurkat NFkB inh | Mdm2 MdmX PPI | Mdm2-MdmX conf | others
COc1cc([C@@H]2c3cc4c(cc3[C@@H](O)[C@H]3COC(=O)[C@H]23)OCO4)cc(OC)c1O[Si](C)(C)C(C)(C)C | -1 | 0 | 1 | 9 | 71* | 37 | Full FLuc ctr=81*
CCc1ccc2[nH]c3nc(N/N=C/c4ccc(O)cc4O)nnc3c2c1 | -15 | 7 | 108* | 50 | 58* | 94* | Full FLuc ctr=29
COc1ccc(OCC(O)CNC(=O)/C=C/c2cccc([N+](=O)[O-])c2)cc1 (centres undefined) | -1 | 8 | 3 | 1 | 17 | .
O=C(NCCC1CCCCN1S(=O)(=O)c1ccccc1)C(=O)Nc1ccc(F)cc1 (centres undefined) | -12 | -4 | . | 9 | 29 | .
CCCCOc1ccc(OCCNC(=O)C2CCCN2C(=O)Nc2ccccc2)cc1 (centres undefined) | 1 | 4 | 0 | 0 | 13 | .
Cc1ccn2c(Nc3ccc4c(c3)OCO4)c(-c3ccccn3)nc2c1 | -41 | 16 | 0 | -7 | 79* | 69* | Full FLuc ctr=37*
c1ccc(C2=Nn3c(nnc3-c3cc(-c4ccccc4)n[nH]3)SC2)cc1 | -40 | 0 | . | -12 | 79* | 21
O=C(/C=C/c1cccs1)Nc1ccncc1 | -38 | -14 | 10 | -4 | 12 | .
COc1ccc(OCCSc2ccc(S(=O)(=O)N3CCCC3)cn2)cc1 | -17 | 9 | 0 | -9 | -20 | .
CCCCN(CCCC)S(=O)(=O)c1ccc(NC(=O)c2ccc([N+](=O)[O-])cc2Cl)cc1 | . | 15 | -3 | . | . | .
O=[N+]([O-])c1cccc(/C=N/Nc2cc(N3CCOCC3)ncn2)c1 | -106 | -16 | -11 | 35 | 59* | 33
COc1cc2nc(N(CCCN(C)C)C(=O)c3ccc(S(=O)(=O)N(C)C4CCCCC4)cc3)sc2cc1OC | -3 | 32 | . | -3 | 17 | .
CC(=O)NC(CCS(C)(=O)=O)C(=O)Nc1cccc(C)c1 (centres undefined) | 14 | -3 | -1 | 8 | -12 | .
O=C(CNC(=O)C(c1ccccc1)c1ccccc1)N/N=C/c1ccc(O)cc1O | -4 | 1 | 44 | 12 | 70* | 77* | Full FLuc ctr=38*
COc1ccc(F)cc1S(=O)(=O)N1CCC2(CC1)OCCN2S(=O)(=O)c1cccs1 | 4 | 1 | 0 | -10 | -28 | .
C=C(C)CNC(=S)NNC(=O)CCn1c2ccc(Cl)cc2c2cc(Cl)ccc21 | -2 | 4 | 5 | 7 | 54* | 18
